Assay outcomes from PubChem BioAssay.
Sampled rows, rich in hits. Any-hit rate of the full collection: about 2.1%.
ARNT-TACC3 inh = ARNT/TACC3 interaction disruption | AID 623870 | Q9Y6A5 | inhibition, % at 9.99 µM | 390,000 compounds, 0.66% hits | AlphaScreen His-ARNT PAS-B/GST-TACC3 binding, luminescence; TACC3 fragment carries E629A point mutation;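 active means mean inhibition of replicates at least 50% and at least half of replicates each reaching 50%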;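 further: 0% = complete ARNT plus TACC3 wells and 100% = ARNT alone without TACC3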
Casp6 inh = blocks human caspase-6 cleavage activity; P55212; purified caspase-6, Z-VEID-R110 cleavage fluorescence; inhibition, % at 12.5 µM; 350,000 compounds, 0.53% hits;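 active means mean inhibition across replicates at least about 35%, with every replicate also reaching that limit, limit read from the data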;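 further: 0% = median of neutral control wells and 100% = no fluorescence left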
Target sequence (P55212 24-179 limits assumed): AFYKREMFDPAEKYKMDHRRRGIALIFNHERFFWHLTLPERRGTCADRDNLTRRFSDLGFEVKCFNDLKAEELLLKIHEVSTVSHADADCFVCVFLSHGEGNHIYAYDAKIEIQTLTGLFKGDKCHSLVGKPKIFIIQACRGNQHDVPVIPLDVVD
Target sequence (P55212 194-293 limits assumed): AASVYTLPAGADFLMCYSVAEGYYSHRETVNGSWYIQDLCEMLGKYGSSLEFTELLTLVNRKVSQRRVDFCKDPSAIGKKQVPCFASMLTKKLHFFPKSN
SIRT5 inh = sirtuin-5 (human) deacylase inhibition. Purified SirT5, succinyl-peptide AMC, trypsin-coupled fluorescence. inhibition, % at 15 µM. 330,000 compounds, 1.1% hits; in the data active means inhibition above about 15%
Target sequence (Q9NXA8 whole entry, looked up): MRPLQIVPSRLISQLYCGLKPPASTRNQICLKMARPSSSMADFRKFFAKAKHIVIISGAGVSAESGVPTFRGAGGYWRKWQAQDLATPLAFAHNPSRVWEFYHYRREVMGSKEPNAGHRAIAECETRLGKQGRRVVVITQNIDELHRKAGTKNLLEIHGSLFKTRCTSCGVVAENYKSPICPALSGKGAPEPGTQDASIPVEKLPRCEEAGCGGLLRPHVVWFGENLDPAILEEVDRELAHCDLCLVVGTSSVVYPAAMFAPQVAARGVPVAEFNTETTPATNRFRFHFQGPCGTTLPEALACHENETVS
NSD2 inh = inhibitors of human histone methyltransferase NSD2 | 310,000 compounds, 0.54% hits | inhibition, % at 12.5 µM | NSD2 peptide methylation, AlphaScreen, 120 min; in the data active means inhibition above about 50%
PfHsp90 yeast 2 = inhibits growth of yeast expressing Plasmodium falciparum Hsp90. 310,000 compounds, 0.32% hits. inhibition, % at 9.4 µM. S. cerevisiae expressing PfHsp90, BacTiter-Glo ATP, 48 h; yeast lacking PDR1 and PDR3 efflux regulators. AID 504621;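 active means every replicate shows inhibition above about 80%, whatever the replicate mean, limit read from the data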;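 further: 0% = DMSO neutral controls and 100% = 20 µM radicicol positive controls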
* = called active by the depositor; nt = no result given.

SMILES | ARNT-TACC3 inh | Casp6 inh | SIRT5 inh | NSD2 inh | PfHsp90 yeast 2
Cc1cccc(NC(=O)Cn2nnc(-c3cccs3)n2)c1C | 30.0 | -0.8 | 24.7* | -1.8 | 5.6
CC(=O)c1ccc(OCC(C)C)c(CC(C(N)=O)C(N)=O)c1 | -5.5 | 3.7 | 7.6 | 0.7 | -0.6
CC(C)[C@@H]1COCc2cn(nn2)CC[C@H](Cc2ccccc2)C(=O)N1 | nt | 6.2 | 1.8 | nt | nt
O=C(OC1CCOC1=O)c1cc(Cl)ccc1[N+](=O)[O-] (stereo unspecified) | -5.3 | -1.3 | 97.9* | 25.5 | -2.5
O=C(C[C@@H]1C=C[C@H](NC(=O)C2CC2)[C@@H](CO)O1)NC1CCC1 | -3.6 | 6.1 | 0.8 | nt | nt
COc1cccc(S(=O)(=O)N[C@H]2CC[C@H](CCn3cc(-c4ccccn4)nn3)O[C@H]2CO)c1 | nt | 3.8 | 0.7 | nt | nt
O=C(C1CCOCC1)N1C[C@H]2[C@@H](c3ccccc31)[C@@H](CO)N2C(=O)c1ccccc1 | 7.9 | -5.5 | -0.8 | nt | nt
C[C@H](CO)N1C[C@H](C)[C@@H](CN(C)Cc2ccccc2)Oc2cc(/C=C/c3ccccc3)ccc2S1(=O)=O | 3.7 | -1.1 | -3.7 | nt | nt
CC(=O)NC(C)c1cc(F)c2cccnc2c1O (stereo unspecified) | 74.5* | nt | nt | nt | nt
NN1C(=O)/C(=C2/Sc3ccccc3N2CCCS(=O)(=O)O)SC1=S | 6.0 | 55.4* | 7.2 | 9.7 | -6.5
Fc1ccc(-c2nnc3n2CCCCC3)cc1 | nt | 0.5 | 16.5* | 0.0 | 7.1
COc1cc(/C=C2\CCc3c2nc2ccccc2c3C(=O)O)cc(OC)c1OC | 1.7 | 49.1* | 12.7 | nt | -12.0
COc1ccc2c3c([nH]c2c1)[C@H](CO)N(C(=O)C1CC1)CC31CN(Cc2nccs2)C1 | nt | -1.5 | 1.4 | nt | nt
COc1cccc(C(=O)Nc2ccc3c(c2)C(=O)N(C)[C@H]2CC[C@H](CC(=O)NCC4CC4)O[C@H]2CO3)c1 | 5.3 | -0.9 | -5.4 | nt | nt
Fc1ccccc1/C=N/Nc1ncnc2nc[nH]c12 | 12.4 | -1.1 | 9.9 | nt | 4.4
CCCCC(=O)NC(c1ccccc1)c1ccc2cccnc2c1O (stereo unspecified) | -16.6 | -4.7 | 1.2 | 0.2 | 114.8*
FC(F)(F)c1cnc(-c2cnc(-c3ccncc3)nc2)c(Cl)c1 | 0.2 | -1.9 | -0.2 | 0.0 | 6.9
Cc1cc([N+](=O)[O-])nn1CC(=O)N/N=C/c1ccccc1Br | 5.5 | 1.7 | -3.8 | 3.6 | 6.9
Cc1noc(C)c1S(=O)(=O)Nc1ccc2c(c1)C(=O)N([C@H](C)CO)C[C@@H](C)[C@@H](CN(C)C(=O)NC1CCCCC1)OCCCC[C@@H](C)O2 | -6.1 | -1.8 | 6.9 | nt | nt
CC1(C(=O)NS(=O)(=O)c2ccccc2)CCN1C(=O)Cc1cccc2ccccc12 (stereo unspecified) | nt | 0.8 | 1.1 | -0.1 | nt
CCNC(=O)[C@@H]1[C@@H](CO)[C@@H]2Cn3c(ccc(-c4ccccc4)c3=O)[C@@H]2N1Cc1ccc2c(c1)OCO2 | 3.0 | 2.2 | 10.4 | nt | nt
COc1ccc(/C=C(/NC(=O)c2ccccc2)C(=O)NCCCn2ccnc2)cc1OC | 4.8 | -4.3 | 0.8 | -2.3 | 11.2
O=C(O)c1ccc(Nc2nc(-c3ccc([N+](=O)[O-])cc3)nc3ccccc23)cc1 | 3.9 | -2.4 | 24.2* | 15.4 | -32.2
O=C(CSc1ccsc1[N+](=O)[O-])NCc1ccco1 | nt | 46.3* | 0.1 | 2.7 | -22.1
COc1cc(C(=O)Nc2ccc(C)cc2C(NCC(=O)NN)c2ccccc2)cc(OC)c1OC (stereo unspecified) | -1.1 | -3.8 | 18.6* | -0.5 | 39.5
SMILES | ARNT-TACC3 inh | Casp6 inh | SIRT5 inh | NSD2 inh | PfHsp90 yeast 2
CCSc1nnc(NC(=O)Cc2ccc(OC)cc2)s1 | nt | -2.0 | 19.8* | -3.2 | -6.2
C/C=C(\C)C(=O)Nc1cccc(C2=NOC3(C2)C[C@@H](C(N)=O)N(C(=O)c2ccccc2C(=O)c2ccccc2)C3)c1 (stereo partly specified) | -9.8 | 6.2 | 8.6 | nt | -4.3
O=C(CSCc1ccc(Cl)cc1)Nc1ccc(O)cc1C(=O)O | 46.5* | 15.0 | -0.1 | 0.2 | 9.9
CC(C)(C)c1ccc(C(=O)NCCC(=O)NCc2ccc(F)cc2)cc1 | nt | -2.2 | 15.2* | -0.1 | nt
O=C1Cc2ccccc2C(=O)N1c1ccc(F)cc1Cl | -2.4 | 44.1* | 0.2 | 14.8 | 0.0
CCOc1cccc(C(=O)NC2CCCCC2)c1 | -7.7 | -1.5 | 22.1* | nt | 8.0
C[C@@H]1CN([C@@H](C)CO)C(=O)c2cc(NC(=O)Cc3ccccc3)ccc2O[C@@H]1CN(C)Cc1ccc2c(c1)OCO2 | -1.1 | 3.9 | -0.3 | nt | nt
C[C@@H]1CN([C@H](C)CO)C(=O)c2cc(NC(=O)Nc3ccccc3)ccc2O[C@@H](C)CCCCO[C@@H]1CN(C)Cc1ccc(Cl)c(Cl)c1 | -1.4 | 0.9 | 4.4 | nt | nt
CS(=O)(=O)Nc1ccc2c(c1)[C@H]1C[C@H](CC(=O)NCc3cccnc3)O[C@H](CO)[C@H]1O2 | 3.0 | -0.3 | 0.1 | nt | nt
O=C(c1cc(C2CC2)nc2ccccc12)N1N=C(C(F)F)CC1(O)C(F)F (stereo unspecified) | -0.1 | nt | nt | -0.3 | nt
COC(=O)[C@H]1COC(c2ccc(OCCCO)cc2)=N1 | 19.1 | 5.9 | -0.9 | nt | nt
COc1cccc(C(=O)N2C[C@H]3[C@@H](c4ccccc42)[C@H](CO)N3C(=O)c2ccccc2)c1 | 2.1 | 0.5 | 1.9 | nt | nt
O=C(C[C@@H]1C[C@H]2c3cc(NC(=O)C4CCC4)ccc3O[C@H]2[C@H](CO)O1)NCc1ccc(-c2ccccc2)cc1 | -1.4 | -3.9 | 25.0* | nt | nt
Cc1ccccc1/C=N/n1c(-c2ccccn2)n[nH]c1=S | 71.4* | 1.0 | -3.3 | -7.3 | -5.6
Nc1nc(Sc2ccc([N+](=O)[O-])c3nonc23)c2[nH]cnc2n1 | 21.5* | 72.1* | nt | 35.8 | 3.7
CC(C)N(C(=O)COC(=O)c1cncc(Br)c1)C(C)C | 1.1 | -0.5 | 1.6 | 1.9 | 12.7
Cc1ccccc1/C=N/Nc1nc2ccccc2[nH]1 | 18.5 | -0.8 | nt | 0.1 | -5.3
C[C@H]1CN([C@@H](C)CO)S(=O)(=O)c2ccc(-c3cccc(F)c3)cc2O[C@@H]1CN(C)S(=O)(=O)c1ccccc1 | 7.6 | -0.6 | 15.6* | nt | nt
CC1=C(C(=O)N2CCOCC2)CC(CC(=O)NCC2CCCCC2)C(=O)N1CCC1=CCCCC1 (stereo unspecified) | nt | 2.1 | 22.6* | nt | nt
CCN(CC)S(=O)(=O)c1cccc(NC(=O)c2cncc(Br)c2)c1 | -5.6 | 0.9 | -2.5 | -0.6 | 0.4
COc1ccc(NC(=O)Nc2cccc3c2O[C@@H](CN(C)S(=O)(=O)c2cn(C)cn2)[C@@H](C)CN([C@@H](C)CO)C3=O)cc1 | 1.8 | -2.0 | -8.1 | nt | nt
O=C(NCCNC(=O)c1ccccc1F)c1ccccn1 | -1.6 | -0.1 | 15.7* | 3.4 | -2.9
O=C(NC[C@H]1[C@@H](c2ccccc2)[C@@H](CO)N1Cc1ccccn1)NC1CCCC1 | nt | 0.3 | 3.0 | nt | nt
COCCNCC(=O)C12CC3CC(CC(C3)C1)C2 | 0.5 | -2.1 | 22.9* | 9.5 | -2.9
C[C@@H](NC(=O)C[C@H]1CC[C@H](NC(=O)C2CCC2)[C@H](CO)O1)c1ccccc1 | 0.0 | 2.1 | 1.9 | nt | nt
